The values that follow come from PubChem BioAssay (NCI).

Compounds without any hit were thinned out: in the full panel of roughly 83,000, 20% have a hit.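 Activity criterion: percent growth below 10, measured after cells in 96-well plates were exposed to a single compound concentration for 48 hours.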 A number with no mark means an inactive call. Calls of active or inactive are those of the source.

This test has as its system HL-60(TB) leukemia. The test can be described thus: NCI-60 one-dose screen, 48 h (100 = growth as untreated, 0 = no growth, -100 = all killed). Conditions: 10 µM unless noted.
`O=C(Nc1ccc(Cl)cc1)Oc1c(Cl)c(Cl)c(Cl)c(Cl)c1Cl`: the growth was 98.5%.

Turning to `O=C(NN1C(=O)CSC1c1cccc([N+](=O)[O-])c1)c1ccc(NC(=O)c2ccccn2)cc1` (stereo unspecified), the growth was 67.6%.

As for `CC(C)c1ncc([N+](=O)[O-])n1C`, the growth was 118%.

In the case of `N=C(N)c1ccc(-c2ccc(-c3cccs3)s2)cc1F`, the growth is -47.8% (active).

For `Nc1ccc2c(c1)c(N)nn2C(=O)Nc1ccc(Cc2ccccc2)cc1`, the growth is 16.4%.

With `Nc1c(C(=O)Nc2ccccc2F)sc2nc3c(cc12)C(=O)CCC3`, the growth was 33.9%.

With `COc1ccc(NC(=O)[C@@H]2C[C@H]2c2ccccc2)c(C(N)=O)c1`, the growth was 93.9%.

For the molecule `CCCCN1C(=O)CC(SC2CC(=O)N(CCCC)C2=O)C1=O` (stereo unspecified), the growth was 132%.

As for `Cc1ccc(/C=C(\C#N)n2nc3cccc(F)c3n2)cc1`, the growth is 86.6%.

For `Cc1ccc(/C=C/C(=O)c2ccc(NC(=O)CSc3nc4c([nH]3)c(=O)n(C)c(=O)n4C)cc2)c(C)c1`, the growth was 94.5%.

With `OC1COC(OCc2ccccc2)C(O)C1O` (stereo unspecified), the growth was 101%.

For `OCCN1CCOCC1`, the growth is 121%.

As to `O=c1cc(-c2ccccc2)nc2cc(-c3ccco3)[nH]n12`, the growth is 82.7%.

Regarding `CSc1cccc(NC(=O)Nc2nc3c(C)cccc3s2)c1`, the growth was 85.8%.

For the molecule `O=C1Nc2ccccc2/C1=C/C(=O)c1ccc(N2CCCC2)cc1`, the growth is -10.8% (active).

`Nc1nc(N(Cc2ccccc2)c2ccccc2)c2cn[nH]c2n1`: the growth is 32.8%.

For the molecule `CC(=O)Nc1ccc([I+]c2ccc([N+](=O)[O-])cc2)cc1`, the growth is 109%.

With `C#CCOc1cc(/C=N/Nc2nc(-c3ccc(OC)cc3)cs2)ccc1O`, the growth is 97.6%.

`O=C(Nc1nc2cccc(-c3ccc(CN4CCS(=O)(=O)CC4)cc3)n2n1)C1CC1`: the growth was 66.4%.

On to `CC(=O)c1c[nH]c2ccc(-c3ccnc(Nc4ccc(NC(=O)C5CCCC5)c(CN5CCOCC5)c4)n3)cc12`, for which the growth is -31.5% (active).

As to `COc1c(O)cc2oc3cc(O[C@@H]4OC(C)[C@@H](O)[C@H](O)C4O)c(CC=C(C)C)c(O)c3c(=O)c2c1CC=C(C)C` (stereo partly specified), the growth is 90.4%.

As for `COc1ccc(C2=NNC(c3ccc(Oc4nc5c(c(=O)n(C)c(=O)n5C)n4C)c(OC)c3)C2)cc1` (stereo unspecified), the growth was 90.6%.

For `O=C(O)c1ccc2c3c(ncnc13)-c1ccccc1C2=O`, the growth was 85.1%.

As to `CCOC(=O)n1cc(-c2nonc2-c2cn(C(=O)OCC)c3ccc(Br)cc23)c2ccccc21`, the growth was 93.9%.

Consider `O=C(/C=C/c1ccc(F)cc1)Nc1ncc(Cc2ccc(F)cc2)s1`, for which the growth is -26.6% (active).

For the molecule `N#Cc1c(NC(=O)c2ccco2)[n+]([O-])c2cc(F)c(F)cc2[n+]1[O-]`, the growth was 38%.
